Bioassay records (PubChem BioAssay)
An excerpt weighted towards active compounds, which were near 6.5% of everything screened.
Vaccinia mCherry: qHTS for Stage-Specific Inhibitors of Vaccinia Orthopoxvirus: mCherry Reporter Primary qHTS. AID 720579, 2013. Potency, µM (titrated, usually from 36.5 µM), hits mostly inhibitors. Vaccinia virus mCherry reporter infection, fluorescence. 310,000 compounds, 0.63% hits; calls by dose curve; tested in A549 cells; further: nearly all actives have a fitted effect of over 35% in size
Vaccinia Venus: qHTS for Stage-Specific Inhibitors of Vaccinia Orthopoxvirus: Venus Reporter Primary qHTS; Vaccinia virus Venus reporter expression, fluorescence; Potency, µM (titrated, usually from 36.5 µM), most hits filed as inhibitors; 330,000 compounds, 0.46% hits; calls by dose curve; tested in A549 cells; further: nearly all actives have a fitted effect of over 30% in size
MARV entry inh: qHTS for inhibitors of binding or entry into cells for Marburg Virus; Marburg virus pseudotyped entry inhibition, cell reporter; Potency, µM (series often up to 37.8 µM), most hits filed as inhibitors; 300,000 compounds, 1.8% hits; AID 540276, 2011; calls by dose curve; tested in HEK293 cells
LASV entry inh: qHTS for Inhibitors of binding or entry into cells for Lassa Virus | Lassa virus pseudotype entry inhibition, cell reporter | Potency, µM (titrated, usually from 37.9 µM), actives largely listed as inhibitors | 300,000 compounds, 1.2% hits | AID 540256, 2011; calls by dose curve; tested in HEK293 cells; further: nearly all actives have a fitted effect of over 50% in size
HCMV inh: qHTS Assay for inhibitors of the human cytomegalovirus (HCMV); HFF cells, HCMV-luciferase reporter, 72 h; hits give low values; activity change, negative = inhibition, % at 57.5 µM; 410,000 compounds, 4.5% hits; in the data active means activity change below about -60%; inconclusive means no clear call, values can overlap the other calls; inactive means above about -39%
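Compounds were evaluated in HFFs infected with an HCMV luciferase reporter virus (MOI 1 PFU/cell). Luciferase in lysates collected 72 h post infection served as the replication measure.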
FMDV inh: High Throughput Screening for Foot and Mouth Disease Virus Antivirals | AID 1159524, 2015 | Potency, µM (doses to about 57.9 µM), hits mostly inhibitors | FMDV antiviral cell-based qHTS | 410,000 compounds, 1.2% hits; calls by dose curve; tested in HEK293T cells; further: read-out not given here; nearly all actives have a fitted effect of over 45% in size
Numbers stand for hits; 0 = inactive; ? = inconclusive; - = not tested or not shown; [ ] = dose if it differs, or a comment.

SMILES	Vaccinia mCherry	Vaccinia Venus	MARV entry inh	LASV entry inh	HCMV inh	FMDV inh
Clc1cccc(-c2nnc(SCc3nc4ccccc4[nH]3)n2Cc2ccco2)c1	-	-	0	0	?	0
COC(=O)C1CCCCN1Cc1nc(N2CCCN(C(C)=O)CC2)c2ccccc2n1 (stereo not drawn)	0	0	-	-	-	0
CN1CCN(S(=O)(=O)c2ccc(Sc3nnnn3-c3ccccc3)c([N+](=O)[O-])c2)CC1	0	0	?	0	0	20µM
O=C(COc1ccc(Cl)cc1Cl)NN=C1c2ccccc2-c2ccccc21	0	0	0	?	-61.3	?
O=c1c2cccnc2n(Cc2ccccc2F)c(=O)n1Cc1ccccc1Cl	0	0	0	-	0	0
O=C(CCN1C(=O)/C(=C/c2ccccc2Cl)SC1=S)NNC(=O)c1ccccc1O	?	0	0	?	0	0
Cc1ccc(NC(=S)NCCc2ccccc2)c(C)c1	0	0	0	0	?	0
Cc1cc(N/N=C/c2ccc(Cl)cc2)nc(NCc2ccccc2)n1	?	0	?	?	0	0
S=c1[nH]nc(-c2cc(-c3ccccc3)n[nH]2)n1/N=C/C(Br)=C/c1ccccc1	14µM	?	?	?	-100	?
O=C(c1cccc([N+](=O)[O-])c1)N1CCN(c2cccc(Cl)c2)CC1	0	0	0	?	0	?
Cn1cnnc1SCC(=O)c1cc2ccccc2o1	-	-	-	-	?	0
CN(Cc1ccon1)C(=O)c1cnn(-c2ncc3c(n2)-c2ccccc2CCC3)c1C1CC1	0	0	-	-	-	0
O=C(NCc1nc2ccccc2[nH]1)C1=C[C@H](C2CCCCC2)C[C@H](OCc2ccc(CO)cc2)O1	0	?	-	-	-70.2	0
CC1CCCN(c2nc3c(c(=O)[nH]c(=O)n3C)n2Cc2ccccc2Cl)C1 (stereo not drawn)	0	?	-	-	-82	0
CC1(C)Cc2c(sc3ncnc(NNC(=S)NCc4ccccc4)c23)CO1	0	0	?	0.12µM	0	0
O=C(O)c1ccc(Nc2cc(Cl)c3nonc3c2[N+](=O)[O-])cc1	0	0	0	0	0	40µM
O=C(c1ccc(CSc2nc3ccncc3[nH]2)cc1)N1CCCCC1	0	0	0	0	0	0
CNC(=O)Nc1ccc2snnc2c1	0	0	-	-	0	0
Cc1ccc(-n2c(=O)c3oc4ccccc4c3n(Cc3ccccc3)c2=O)cc1C	0	0	-	0	0	?
O=C(Nc1nc2ccc(F)cc2s1)c1nc(S(=O)(=O)Cc2ccccc2)ncc1Cl	0	0	0	4.47µM	-106.8	28.2µM
Cc1cc(C)c2cc(CN(CCO)C(=O)Nc3ccc(Cl)cc3)c(=O)[nH]c2c1	-	?	11µM	?	0	?
Cc1ccc(C(C)C)c(OCC(=O)NCC2(N(C)C)CCCCC2)c1	0	0	?	0	0	0
CCc1ccc(C(=O)c2cnc3ccc(F)cc3c2S(=O)(=O)c2ccccc2)cc1	0	0	0	-	0	?
Cc1ccc(-n2sc3cc(F)ccc3c2=O)c(C)c1	0	?	-	-	-70	?
CCCCc1cc(=O)oc2cc(C)c3c(C(C)(C)C)coc3c12	0	0	0	0	0	0
SMILES	Vaccinia mCherry	Vaccinia Venus	MARV entry inh	LASV entry inh	HCMV inh	FMDV inh
Cc1ccc(C(=O)N2CCN(c3nc4ccccc4n3C)CC2)cc1	-	-	-	-	-62	?
COc1ccc(CC(N)c2csc(Nc3ncccn3)n2)cc1 (stereo not drawn)	13µM	?	-	-	?	0
CC(=O)OC[C@H]1O[C@H](CC=NO[C@H](C)c2cn([C@@H]3COC[C@@H]3O)nn2)C=C[C@@H]1OC(C)=O	-	-	0	-	-	-
c1cc(-c2sc(-c3ccncc3)c(-c3ccncc3)c2-c2ccncc2)ccn1	0	0	?	0	-79	0
Cc1ccc2nc(C3CCCCC3)c(Cc3ccccc3C(F)(F)F)n2c1	0	0	-	-	-70	0
COc1cccc(Cn2c(NCc3ccco3)nc3c2c(=O)n(C)c(=O)n3C)c1	-	-	?	?	-98	?
COc1ccc(NS(=O)(=O)c2ccc(-n3nnc4ccccc43)c([N+](=O)[O-])c2)cc1	0	0	0	0	-63	0
CC1CC(C)CN(C(=O)/C=C/c2ccc([N+](=O)[O-])s2)C1 (stereo not drawn)	?	?	-	-	-86.6	?
COC(=O)c1ccc(NC(=O)CSc2nncn2-c2ccccn2)cc1	0	0	0	0	-72	0
Cc1ccn(CCC(=O)N2CCOc3ccc(C(O)C4CCCCC4)cc3C2)n1 (stereo not drawn)	0	0	-	-	-	0
Cn1nnc2c(NCc3ccco3)ncnc21	0	0	-	-	-	-
COc1ccccc1N1C(=O)c2cccc3c(Cl)ccc(c23)C1=O	0	0	0	?	-82.2	0
COc1ccc2oc(/C=C/N(C)C)c(C(=O)c3ccc(Cl)cc3)c2c1	-	-	20.6µM	?	0	0
COc1cc(/C=C/C(=O)c2c(O)ccc3c(C)cc(=O)oc23)ccc1O	0	?	?	?	-92	?
Cc1nnsc1C(=O)NC1CCCc2c1cnn2-c1ccc(C(C)(C)C)cc1 (stereo not drawn)	-	-	-	-	-76	?
CCOC(=O)c1c(C)[nH]c(C)c1S(=O)(=O)NCC(=O)N1CCN(c2cc(Cl)ccc2C)CC1	?	?	-	?	0	0
COc1ccc(OC)c(-c2cc(C(=O)Nc3c(C)nn(Cc4ccc(C)cc4)c3C)no2)c1	0	0	0	0	0	?
Cc1ccc(NC(=O)COC(=O)c2ccccc2OCC(=O)N(C)C)cc1	0	0	-	-	-	-
Cc1cc(Sc2nnc(/N=C/N(C)C)s2)c2ccccc2n1	-	-	-	-	-106	14µM
O=C(O)C1CCCN1c1nc(-c2ccc(Cl)c(Cl)c2)cc(C(F)(F)F)n1 (stereo not drawn)	?	?	0.5µM	?	0	0
COc1ccc(CN(C)CCCn2cnc3c(OCc4ccccc4)ncnc32)cc1	?	0	-	-	-97	0
COc1ccc2cc(CNC3CCS(=O)(=O)C3)c(-c3ccc(OC)c(OC)c3)nc2c1 (stereo not drawn)	0	0	-	-	-	0
COc1cccc(C(=O)N(c2ccc(C)cc2)C2C=CS(=O)(=O)C2)c1 (stereo not drawn)	-	-	-	-	-101	0
COc1ccc2c(c1)CCc1c(C(=O)Nc3c(C)nn(Cc4ccc(C)cc4)c3C)noc1-2	?	?	?	0	-96	?
COc1ccc2c3c([nH]c2c1)[C@@H](CO)N(Cc1ccccc1)CC31CN(C(=O)Cc2ccccc2)C1	-	-	-	-	0	-
O=C(NCCc1cccc(Cl)c1)c1ccc(OC2CCN(Cc3ccccn3)CC2)cc1	-	-	-	-	-71.0	28.2µM
CCO[C@@H]1OC(C(=O)NCc2ccccc2)=C[C@H](c2ccc3c(c2)OCO3)[C@H]1CCCO	0	0	-	-	0	0
COC(=O)C(c1ccccc1)(c1cn(-c2ccccc2)c2ccccc12)C(Nc1ccccc1)c1ccccc1 (stereo not drawn)	-	-	-	-	0	-
COc1ccc(Nc2nc(-c3ccncc3)nc3ccccc23)cc1	0	0	2.8µM	0	0	0
Cc1ccccc1Nc1nc(N)c(C(=O)c2ccccc2Cl)s1	?	?	-	0	-68.9	0
